# Methyltransferases – Primary Screen for Target Class Profiling of Small Molecule Inhibitors of Methyltransferases; purified enzyme, MTase-Glo SAH luminescence; active compounds read low; calls only at 40 µM; 25,000 compounds, 3.9% hits; call rule not given here
#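 Each enzyme was assayed with SAM and its substrate. SAH formation detected by MTase-Glo luminescence; single-point 40 uM screen[…].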
# Calls only; i = inactive; + = active, no number. Shown is part of a subset that was picked to be rich in hits.
SMILES,Methyltransferases
COc1ccc(CNC(=O)C2(C)Cn3cnc(C(=O)NCc4cccc(OC)c4)c3C(=O)N2C2CC2)cc1 (stereo not drawn),i
CC(=O)Nc1ccc(N2C(=O)c3ccc(-c4ccco4)n3CC2(C)C(=O)NCc2ccccc2)cc1 (stereo not drawn),i
CCN(CC)CCNC(=O)CCc1nnc2n(Cc3ccccc3)c(=O)c3ccccc3n12,i
CN1CCN(CCOc2cc(OC3CCOCC3)c3c(Nc4c(Cl)ccc5c4OCO5)ncnc3c2)CC1,+
CC(C)Cn1c(=O)c2ccccc2n2c(CCC(=O)NCCc3c[nH]c4ccccc34)nnc12,i
COCCCNC(=O)CCc1nnc2n(Cc3ccc(C)cc3)c(=O)c3ccccc3n12,i
CC(C)CNC(=O)c1ccc2c(=O)n(C)c3nn(CC(=O)NCc4ccc(Cl)cc4)c(=O)n3c2c1,i
COC(=O)[C@H](Cc1cccc(C(=N)N)c1)[C@@H](C)NC(=O)c1ccc(-c2cc[n+]([O-])cc2)cc1,+
COc1ccc(C(=O)NCCn2c(C)cnc2-c2ccccc2)cn1,i
O=C1CSc2ccccc2N1Cc1cccc(C(F)(F)F)c1,+
O=C(CCc1nnc2n(Cc3ccccc3Cl)c(=O)c3ccccc3n12)NCc1ccc(F)cc1,i
COC(C)(C)CCn1nc(Nc2c(C)cccc2C)c2cnc(Nc3ccc(OCCN4CCCC4)c(F)c3)nc21,+
CC1(C(=O)NC2CCCCC2)Cn2c(ccc2-c2ccco2)C(=O)N1CCc1ccco1 (stereo not drawn),i
CCCN1C(=O)c2c(C(=O)NCc3cccc(OC)c3)ncn2CC1(C)C(=O)NC1CCCC1 (stereo not drawn),i
CCc1ccc(N2C(=O)c3cc4ccc(OC)cc4n3CC2(C)C(=O)NC2CCCC2)cc1 (stereo not drawn),i
CCOc1ccc(CCNC(=O)CNC(=O)C2(C)Cn3c(cc4ccccc43)C(=O)N2C)cc1 (stereo not drawn),i
CCc1ccc(N2C(=O)c3cc4occc4n3CC2(C)C(=O)NC2CCCC(C)C2C)cc1 (stereo not drawn),i
CC1CCCC(NC(=O)C2(C)Cn3c(cc4sccc43)C(=O)N2CCc2ccccc2)C1C (stereo not drawn),i
O=C(Cn1ccc2cc(S(=O)(=O)N3CCCCC3)ccc21)NCCCN1CCCC1,i
COc1ccccc1CNC(=O)C1c2c(n(C)c3ccccc23)SCC(=O)N1c1cc(C)cc(C)c1 (stereo not drawn),i
Cc1cc2c(cc3n2CC(C)(C(=O)NC2CCCCCC2)N(c2ccc(C)c(C)c2)C3=O)o1 (stereo not drawn),i
